From PubChem BioAssay AID1626 (SRMLSC, 2009)
Several values for one entry are separate records, joined by “and”; a condition that tells them apart may be missing. Equal values may be shown once. Screen size: about 220,000 compounds; about 2,000 (0.91%) were called active. Roughly 2% stayed inconclusive and do not appear here. A selection follows. Entries with a potency or affinity are not part of this list. Values without a mark were called inactive. Rule as the data show it: inconclusive = inhibition above about 80% without an active follow-up result; inactive = below that; test concentration not stated here.

Assay: M. tuberculosis H37Rv growth inhibitors, H37Rv strain (AID 1626);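 also: bacteria incubated seven days before Alamar blue readout; 0% = bacteria only wells and 100% = bacteria with antibiotic wells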
Conditions: stronger effect = higher value, concentration not given here

| SMILES | inhibition |
| --- | --- |
| COc1ccc(C(=O)CN2C3=NCCCN3c3ccccc32)cc1OC | -2.22% |
| CCc1c(C(=O)N/N=C/c2ccsc2)csc1C | -6.79% |
| CCc1ccc(C(=O)NC(C(=O)O)C(C)C)cc1 (configuration not stated) | -19.3% |
| COc1cccc(NC(=O)CCSc2ccc3ccccc3n2)c1 | 28.7% |
| COc1ccc(NC(=O)CCSc2ccc3ccccc3n2)cc1 | 70.9% |
| Cc1cc(C)n2nc(N)c(N=Nc3cccc(Cl)c3)c2n1 | 79.8% |
| CC(=O)c1ccc(-c2ccc(/C=C(/Sc3n[nH]c(C)n3)C(=O)O)o2)cc1 | 6.55% |
| Cc1nc(S/C(=C/c2ccc(-c3ccc(C(=O)O)cc3)o2)C(=O)O)n[nH]1 | -17.2% |
| O=c1oc2ccccc2c(N2CCCCC2)c1CN1CCCCC1 | 1.71% |
| COc1ccc(OC(=O)c2cc3ccccc3o2)cc1 | 0.38% |
| COc1ccc(OC)c(NC(=O)c2cc3ccccc3o2)c1 | 7.13% |
| O=C1CCCC2=C1C(c1ccncc1)c1c(nc(SCc3ccccc3Cl)[nH]c1=O)N2 (configuration not stated) | 11.3% |
| CC[C@@H](C)C(NC(=O)OC(C)(C)C)c1cn([C@@H](CCC(=O)OC(C)(C)C)C(=O)N2CCN(C(=O)OC(C)(C)C)CC2)nn1 (some centres not stated) | -1.45% |
| O=C(c1ccc(COc2c(F)c(F)c(F)c(F)c2F)o1)N1CCN(Cc2ccc3c(c2)OCO3)CC1 | -9.41% |
| O=C(c1ccc(COc2ccccc2Cl)o1)N1CCN(Cc2ccc3c(c2)OCO3)CC1 | -0.88% and 13.3% |
| OCCC1CN(Cc2cccc(-n3cccn3)c2)CCN1Cc1ccccc1 (configuration not stated) | -1.74% |
| CC(CCc1ccccc1)NC(=O)CSc1nc(N)cc(N)n1 (configuration not stated) | -5.33% |
| COc1cccc(C2(O)CCN(Cc3ccncc3)CC2)c1 | -10.2% |
| COc1cc2c(C(=O)O)c(C)n(C)c2cc1Br | -0.16% |
| Cc1cnc(C(=O)NCc2ccc(Cl)cc2Cl)cn1 | -2.88% |
| CCOC(=O)c1cc(C)nc(SC)c1C#N | 2.58% |

| SMILES | inhibition |
| --- | --- |
| C#CCSc1nc(C)cc(C(=O)OCC)c1C#N | -3.19% |
| NC1=NC(c2ccccc2)=NC1(NC(=O)c1ccccc1)C(Cl)Cl (configuration not stated) | -0.7% |
| COc1ccc(OCC(O)CN(CCO)CC(O)Cn2ccc3ccccc32)cc1 (configuration not stated) | 3.01% |
| COC(=O)c1ccc(OCC(O)CN(CCO)CC(O)Cn2ccc3ccccc32)cc1 (configuration not stated) | 4.35% |
| Cc1ccsc1C(=O)C1CCCN(Cc2cc(F)ccc2-n2cccn2)C1 (configuration not stated) | 10.8% |
| Cc1noc(C)c1COC(=O)c1ccc(-c2nc3ccccc3s2)s1 | -10.8% |
| CCN1CCN(C(=O)c2ccc(-c3nc4ccccc4s3)s2)CC1 | 0.41% |
| COCCNC(=O)COC(=O)CSCc1nc2ccccc2s1 | -1.53% |
| O=C(NC1CC1)c1ccc(-c2nc3ccccc3s2)s1 | 46.3% |
| O=S(=O)(NC1CCCCC1)c1ccc(Br)cc1 | 3.07% |
| Cc1occc(=O)c1OCc1c(F)cccc1Cl | 1.78% |
| CC(C)CNC(=O)COc1ccc(Sc2ccc(OCC(=O)NCC(C)C)cc2)cc1 | 4.46% |
| CCc1nnc(NC(=O)CCC(=O)NCc2ccc(OC)cc2)s1 | -3.41% |
| O=C(O)c1cccc(Cn2c(Cl)c(/C=N/NC(=O)c3cccc(O)c3)sc2=O)c1 | -13.5% |
| Cc1ccc(NC(=O)CCC(=O)c2cccs2)c(O)c1 | -1.47% |
| Cc1ccc2nc(-c3ccncc3)cc(-c3ccccc3)c2c1 | 9.15% |
| CCOC(=O)c1cc(-c2ccccc2)nc2ccc(C)cc12 | 29.4% |
| CCS(=O)(=O)Nc1cccc(-c2ccc3nnc(C)n3n2)c1 | -7.2% |
| Cc1ccc2nc(-c3ccc(NS(C)(=O)=O)cc3)cc(-c3ccccc3)c2c1 | 64.5% |
| COC(=O)[C@@H]1CCCN1C(=O)CCc1nnc(C2CCCCC2)o1 | 3.78% |
| COc1ccc(NC(=O)O/N=C2/CCCc3ccc(OC)cc32)cc1 | -0.42% |

| SMILES | inhibition |
| --- | --- |
| O=S(=O)(Cc1cc(N2CCOCC2)nc(-c2ccccn2)n1)c1ccccc1 | 2.59% |
| Cc1nc(CSc2ccc(Cl)cc2)cc(N2CCOCC2)n1 | -2.98% |
| O=C(Nc1ccc2c(c1)OCO2)c1ccc(S(=O)(=O)N2CCCC2)cc1 | -0.32% |
| CCOc1ccc(NC(=O)c2ccc(CNc3c(N4CCCC4)c(=O)c3=O)cc2)cc1 | 67.9% |
| CCOc1cc(/C=C/c2ccc3cccc([N+](=O)[O-])c3n2)cc(Cl)c1O | 0.72% |
| CC(=O)Oc1c(Cl)cc(Cl)cc1/C=C/c1ccc2ccccc2n1 | 21.1% |
| Nc1nccc(/C=C/c2c(F)cccc2Cl)n1 | 0.04% |
| Fc1cccc(F)c1/C=C/c1ccc2ccccc2n1 | 7.53% |
| Clc1ccccc1OCc1nn[nH]n1 | -3.82% |
| Cn1cc2cccc([N+](=O)[O-])c2n1 | -0.35% |
| O=C(/C=C/c1ccco1)Nc1ccc2c(c1)OCO2 | 2.3% |
| Nc1nc(N2CCN(c3ccc(Cl)cc3)CC2)n[nH]1 | 6.82% |
| CSc1ccc(C(=O)C2CCCN(Cc3ccn[nH]3)C2)cc1 (configuration not stated) | 2.84% |
| CCCCc1ncc(CN2CCCC(C(=O)c3ccc(SC)cc3)C2)[nH]1 (configuration not stated) | 1.38% |
| CCOC(=O)c1cc(-c2ccco2)nc2c1c(C)nn2-c1cccc(Cl)c1 | -0.03% |
| O=C(NCC1CCCCC1)c1cc([N+](=O)[O-])ccc1N1CCOCC1 | 6.09% |
| CC(NC(=O)c1ccccc1Br)c1ccc2c(c1)CCCC2 (configuration not stated) | 6.54% |
| CC(NC(=O)c1ccc(F)cc1)c1ccc2c(c1)CCCC2 (configuration not stated) | 1.58% |
| CCOC(=O)C(CC)Sc1ncnc2c1nnn2-c1ccc(F)cc1 (configuration not stated) | 10.4% |
| CCC(Sc1ncnc2c1nnn2-c1ccc(F)cc1)C(=O)OC (configuration not stated) | 66.9% |
